Results from article PMC5700166.
Positions count from the first letter of the chain named.

Assays:
Test in all cases: protein-binding microarray (PBM); PBM: ~300 nM protein, 6 mM HEPES pH 7.8, 80 mM KCl, 0.5 mM EDTA, 0.5 mM EGTA, 6% glycerol, 35 ng/ul poly-dIdC, 1% milk, 1 h, room temperature; Ap Aiptasia and Nv Nematostella (sea anemones) / Co Capsaspora / Aq Amphimedon (sponge) / Dm Drosophila / Hu human; RHD is the Rel homology domain; high values mean tight binding
Conditions in all cases: dsDNA, one strand shown
GST-Ap-NF-kB RHD = target: T1, GST-Ap-NF-kB RHD (Exaiptasia pallida (Aiptasia), UniProt A0A913YAJ5 2-422)
T1 sequence: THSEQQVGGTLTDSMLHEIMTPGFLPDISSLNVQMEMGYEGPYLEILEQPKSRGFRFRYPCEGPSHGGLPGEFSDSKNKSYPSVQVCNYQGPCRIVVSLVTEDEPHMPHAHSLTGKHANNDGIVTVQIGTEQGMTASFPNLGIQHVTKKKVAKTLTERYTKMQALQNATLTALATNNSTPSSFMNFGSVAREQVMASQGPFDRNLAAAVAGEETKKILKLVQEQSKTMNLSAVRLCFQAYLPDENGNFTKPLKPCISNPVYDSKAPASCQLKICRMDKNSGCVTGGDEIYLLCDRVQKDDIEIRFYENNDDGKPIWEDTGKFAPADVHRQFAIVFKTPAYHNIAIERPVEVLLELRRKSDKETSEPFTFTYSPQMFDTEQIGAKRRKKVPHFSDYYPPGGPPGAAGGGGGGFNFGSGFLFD

[1] = target: T2, GST-Nv-NF-kB (Cys allele) (Nematostella vectensis, UniProt E5G601 2-411)
T2 sequence: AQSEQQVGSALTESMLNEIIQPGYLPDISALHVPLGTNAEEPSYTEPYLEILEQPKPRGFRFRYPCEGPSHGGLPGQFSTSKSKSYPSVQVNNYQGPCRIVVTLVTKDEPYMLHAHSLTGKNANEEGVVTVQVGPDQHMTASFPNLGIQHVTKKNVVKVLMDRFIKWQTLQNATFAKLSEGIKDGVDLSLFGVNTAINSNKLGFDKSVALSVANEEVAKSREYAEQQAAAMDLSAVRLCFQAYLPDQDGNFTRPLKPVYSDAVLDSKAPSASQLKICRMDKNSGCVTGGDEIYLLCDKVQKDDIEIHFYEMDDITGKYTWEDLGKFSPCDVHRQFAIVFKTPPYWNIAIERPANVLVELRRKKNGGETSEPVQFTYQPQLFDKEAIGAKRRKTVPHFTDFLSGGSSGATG

[2] = target: T3, GST-Nv-NF-kB (Ser allele) (Nematostella vectensis, UniProt A7UNT2 2-411)
T3 sequence: T2 sequence with Q21R, C66S, S207N, E215Q, V217A, E225K, A268E, D399E

GST-Co-NF-kB = target: T4, GST-Co-NF-kB (Capsaspora owczarzaki, UniProt F1ARL5 200-546)
T4 sequence: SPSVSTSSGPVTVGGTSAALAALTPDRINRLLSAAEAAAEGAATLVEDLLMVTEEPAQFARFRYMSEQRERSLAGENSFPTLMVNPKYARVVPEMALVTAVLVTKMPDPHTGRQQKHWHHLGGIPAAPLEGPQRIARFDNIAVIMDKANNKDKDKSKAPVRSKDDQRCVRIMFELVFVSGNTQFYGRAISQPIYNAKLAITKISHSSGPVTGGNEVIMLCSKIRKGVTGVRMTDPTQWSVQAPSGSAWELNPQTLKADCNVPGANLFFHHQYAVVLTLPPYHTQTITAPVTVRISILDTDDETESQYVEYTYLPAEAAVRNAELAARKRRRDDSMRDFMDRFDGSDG

GST-Dm-Relish = target: T5, GST-Dm-Relish (Drosophila melanogaster, UniProt Q94527 99-473)
T5 sequence: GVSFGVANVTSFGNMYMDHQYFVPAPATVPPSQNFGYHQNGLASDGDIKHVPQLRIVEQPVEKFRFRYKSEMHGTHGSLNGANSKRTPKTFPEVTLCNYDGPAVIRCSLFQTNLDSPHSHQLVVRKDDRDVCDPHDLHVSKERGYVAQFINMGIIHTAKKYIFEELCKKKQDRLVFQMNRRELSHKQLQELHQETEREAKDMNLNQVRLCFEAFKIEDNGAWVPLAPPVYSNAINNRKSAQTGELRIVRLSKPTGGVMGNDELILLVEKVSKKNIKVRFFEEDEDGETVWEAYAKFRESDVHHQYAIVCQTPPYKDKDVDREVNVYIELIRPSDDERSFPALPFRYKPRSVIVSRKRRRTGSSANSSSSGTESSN

GST-Aq-NF-kB = target: T6, GST-Aq-NF-kB (Amphimedon queenslandica, UniProt A9Y5G7 2-389)
T6 sequence: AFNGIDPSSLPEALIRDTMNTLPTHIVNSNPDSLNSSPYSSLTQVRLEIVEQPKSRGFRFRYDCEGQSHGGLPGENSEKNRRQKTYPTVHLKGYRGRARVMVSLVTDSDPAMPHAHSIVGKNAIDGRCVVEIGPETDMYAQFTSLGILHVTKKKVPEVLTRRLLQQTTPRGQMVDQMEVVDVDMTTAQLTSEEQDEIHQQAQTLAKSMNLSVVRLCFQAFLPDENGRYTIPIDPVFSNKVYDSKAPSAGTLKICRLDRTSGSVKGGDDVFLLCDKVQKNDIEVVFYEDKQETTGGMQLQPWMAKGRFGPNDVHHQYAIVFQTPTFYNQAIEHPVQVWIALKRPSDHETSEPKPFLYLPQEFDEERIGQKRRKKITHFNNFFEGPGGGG

GST-Hu-p50 = GST-Hu-p50 (Homo sapiens, UniProt P19838 7-356)
Sequence of GST-Hu-p50 (P19838 7-356): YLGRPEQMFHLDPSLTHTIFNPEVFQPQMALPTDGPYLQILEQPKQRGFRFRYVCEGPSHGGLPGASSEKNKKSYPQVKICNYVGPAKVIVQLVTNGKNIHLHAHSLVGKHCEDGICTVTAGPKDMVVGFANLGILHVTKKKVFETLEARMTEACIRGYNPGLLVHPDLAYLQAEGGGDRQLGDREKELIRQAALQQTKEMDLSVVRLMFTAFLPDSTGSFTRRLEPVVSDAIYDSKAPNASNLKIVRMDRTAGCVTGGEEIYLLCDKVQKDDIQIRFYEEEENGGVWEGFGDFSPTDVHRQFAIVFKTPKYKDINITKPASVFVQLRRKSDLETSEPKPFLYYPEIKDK

Sequence	binding signal (GST-Ap-NF-kB RHD) [z-score]	binding signal [1] [z-score]	binding signal [2] [z-score]	binding signal (GST-Co-NF-kB) [z-score]	binding signal (GST-Dm-Relish) [z-score]	binding signal (GST-Aq-NF-kB) [z-score]	binding signal (GST-Hu-p50) [z-score]
CCGATTAACATCAGACTTCCCCCTGATGTTAATCGGGTCTTGATTCGCTTGACGCTGCTG	7.28	7.38	7.81	7.84	7.18	6.8	6.2
CCGATTAACATCAGGGGTATTACTGATGTTAATCGGGTCTTGATTCGCTTGACGCTGCTG	4.43	3.56	3.14	3.37	3.55	4.5	3.9
CCGATTAACATCAGGGGGGTATATGATGTTAATCGGGTCTTGATTCGCTTGACGCTGCTG	5.34	2.99	4.19	5.73	3.95	4.1	3.59
CCGATTAACATCAAAAATACCCATGATGTTAATCGGGTCTTGATTCGCTTGACGCTGCTG	4.63	6.47	6.31	2.49	5.48	5.67	5.58
CCGATTAACATCACAAAACCCCCTGATGTTAATCGGGTCTTGATTCGCTTGACGCTGCTG	9.76	9.02	10.5	3.3	10.4	7.82	8.21
CCGATTAACATCAGAAATACCCCTGATGTTAATCGGGTCTTGATTCGCTTGACGCTGCTG	6.58	6.99	6.08	4.66	4.99	6.25	5.86
